Some test systems named below: FER; FES; FGFR1; FGFR2; FGFR3; FGFR4; FGR; FLT1; FLT3-autoinhibited; FLT3; FLT4; FRK; FYN; GAK; GRK1; GRK4.
Holding throughout (conditions): concentration: 1 μM, replicates: in singlicate; n = 1
The next assay concerns T1, FAK.
T1 construct: gene PTK2

For the next assay, the system named is T2, GCN2(Kin.Dom.2,S808G).
T2 construct: gene EIF2AK4

In a further assay the test system is T3, GRK2.
T3 construct: gene ADRBK1

The test system of another assay is T4, GRK3.
T4 construct: gene ADRBK2
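Further: KINOMEscan kinase panel screen.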

With `COc1cccc(NC(=O)NC2CCN(c3ccnc(Nc4ccc(F)cc4)n3)C2)c1` (stereo not shown) [GSK1379721], the “%Inh” value amounted to 0% in the assay with FAK; 0% in the assay with FER; 0% with FES; 0% in the assay with FGFR1; 0% in the assay on FGFR2; 6% in the assay with FGFR3. Further, the “%Inh” value amounted to 1% in the assay on FGFR4; 0% in the assay with FGR; 11% with FLT1; 0% with FLT3-autoinhibited; 3% in the assay with FLT3; 0% in the assay on FLT4. In addition, the “%Inh” value with FRK was 0%; in the assay on FYN, 25%; with GAK, 3%; with GCN2(Kin.Dom.2,S808G) it was 0%; in the assay on GRK1 it was 0%; in the assay on GRK2, 0%. Further, the results for the “%Inh” value in the assay on GRK3 and in the assay with GRK4 were 18% and 0%, respectively.
Regarding `Cc1csc(-c2nc(Nc3ccncc3)c3ccccc3n2)n1` [GW869640], the “%Inh” value was found to be 3% with FAK; 7% in the assay with FER; 10% in the assay with FES; 17% in the assay with FGFR1; 6% in the assay with FGFR2; 6% in the assay on FGFR3. In addition, the “%Inh” value was 16% in the assay with FGFR4; 7% in the assay on FGR; 19% with FLT1; 26% in the assay with FLT3-autoinhibited; 39% in the assay with FLT3; 6% with FLT4. Also, the “%Inh” value in the assay on FRK is recorded as 4%; with FYN, 24%; in the assay with GAK, 21%; in the assay on GCN2(Kin.Dom.2,S808G), 13%; in the assay on GRK1, 27%; in the assay on GRK2 it was 0%. For the same compound, the results for the “%Inh” value in the assay with GRK3 and in the assay with GRK4 were 0% and 29%, respectively.
Regarding `COc1cc(Nc2nccc(N3CCC(NC(=O)Nc4cc(C)ccc4C)C3)n2)cc(OC)c1OC` (stereo not shown) [GSK1379762], the “%Inh” value in the assay on FAK was found to be 0%; in the assay with FER, 0%; in the assay with FES it was 0%; in the assay with FGFR1 it was 5%; in the assay on FGFR2 it was 11%; in the assay with FGFR3, 30%. The “%Inh” value is reported as 0% with FGFR4; 14% in the assay with FGR; 22% with FLT1; 0% with FLT3-autoinhibited; 36% in the assay with FLT3; 14% in the assay on FLT4. For the same compound, the “%Inh” value turned out to be 8% in the assay on FRK; 0% with FYN; 28% in the assay on GAK; 3% in the assay with GCN2(Kin.Dom.2,S808G); 0% in the assay with GRK1; 0% with GRK2. Besides, the “%Inh” value is reported as 10% in the assay on GRK3 and 20% with GRK4.
With `Cn1ccc2ncnc(Oc3ccc(Nc4nc5ccccc5[nH]4)cc3)c21`, the “%Inh” value was found to be 0% in the assay with FAK; 0% in the assay with FER; 0% with FES; 3% in the assay on FGFR1; 0% with FGFR2; 0% in the assay with FGFR3. For the same compound, the “%Inh” value in the assay with FGFR4 is recorded as 0%; in the assay with FGR, 9%; in the assay with FLT1, 0%; with FLT3-autoinhibited, 0%; in the assay on FLT3, 0%; in the assay with FLT4 it was 0%. Also, the “%Inh” value in the assay with FRK came out at 0%; in the assay on FYN it was 0%; with GAK it was 0%; in the assay with GCN2(Kin.Dom.2,S808G), 0%; in the assay with GRK1 it was 4%; with GRK2, 0%. The figures for the “%Inh” value in the assay with GRK3 and in the assay with GRK4 were 0% and 9%, respectively.
With `Cc1cccc(-c2nc(Nc3cccc(C(N)=O)c3)c3ccccc3n2)n1` [GW876019], the “%Inh” value with FAK worked out at 0%; with FER, 0%; in the assay on FES it was 25%; with FGFR1, 0%; with FGFR2 it was 17%; with FGFR3, 1%. Moreover, the “%Inh” value in the assay with FGFR4 was 0%; in the assay on FGR it was 58%; in the assay with FLT1, 42%; in the assay on FLT3-autoinhibited it was 0%; in the assay with FLT3, 0%; in the assay on FLT4, 10%. For the same compound, the “%Inh” value came out at 16% in the assay on FRK; 0% with FYN; 0% in the assay on GAK; 0% in the assay on GCN2(Kin.Dom.2,S808G); 14% in the assay on GRK1; 0% with GRK2. For the same compound, the “%Inh” value in the assay with GRK3 and in the assay with GRK4 was 0% throughout.
Turning to `COc1cccc(-c2cc(-c3c[nH]nc3-c3ccccn3)ccn2)c1` [GW680338], the “%Inh” value is listed as 0% in the assay on FAK; 0% with FER; 9% with FES; 0% in the assay with FGFR1; 0% in the assay with FGFR2; 1% with FGFR3. For the same compound, the “%Inh” value was determined as 6% with FGFR4; 19% in the assay with FGR; 3% with FLT1; 0% with FLT3-autoinhibited; 0% in the assay on FLT3; 83% with FLT4. Also, the “%Inh” value in the assay with FRK is reported as 10%; in the assay on FYN, 11%; in the assay on GAK it was 75%; with GCN2(Kin.Dom.2,S808G), 7%; with GRK1 it was 1%; in the assay with GRK2 it was 0%. For the same compound, the “%Inh” value with GRK3 was 14%; in the assay on GRK4, 0%.
With `Cc1cccc(-c2nc(Nc3ccncc3)c3ccccc3n2)n1` [GW855857], the “%Inh” value in the assay on FAK was 31%; in the assay on FER it was 0%; with FES, 13%; in the assay on FGFR1 it was 5%; in the assay with FGFR2, 7%; in the assay on FGFR3, 2%. Further, the “%Inh” value in the assay with FGFR4 is listed as 6%; with FGR, 31%; in the assay on FLT1 it was 0%; in the assay on FLT3-autoinhibited, 0%; with FLT3, 0%; in the assay on FLT4 it was 1%. The “%Inh” value in the assay with FRK is reported as 15%; in the assay with FYN, 13%; in the assay with GAK it was 0%; with GCN2(Kin.Dom.2,S808G), 0%; with GRK1 it was 0%; in the assay on GRK2, 0%. In addition, the “%Inh” value in the assay with GRK3 and in the assay with GRK4 was 0% in each case.
As for `Cc1cc(N2Cc3ccccc3C2)nc(Nc2ccc(S(=O)(=O)N3CCOCC3)cc2)n1.Cl` [GSK1669917], the “%Inh” value in the assay with FAK was found to be 0%; in the assay on FER it was 25%; in the assay with FES it was 9%; in the assay on FGFR1 it was 0%; in the assay on FGFR2, 11%; in the assay with FGFR3, 15%. The “%Inh” value turned out to be 1% with FGFR4; 0% with FGR; 9% with FLT1; 0% in the assay on FLT3-autoinhibited; 0% in the assay with FLT3; 3% in the assay on FLT4. Moreover, the “%Inh” value was found to be 11% in the assay with FRK; 0% in the assay on FYN; 0% in the assay with GAK; 0% in the assay with GCN2(Kin.Dom.2,S808G); 0% in the assay on GRK1; 0% in the assay on GRK2. The “%Inh” value in the assay on GRK3 and in the assay on GRK4 was 0% in each case.
Regarding `Cn1cncc1-c1ccc2ncnc(Nc3ccc(OCc4ccccc4)cc3)c2c1` [GW320571], the “%Inh” value with FAK is reported as 0%; in the assay with FER, 25%; in the assay with FES, 0%; in the assay on FGFR1, 2%; in the assay with FGFR2 it was 13%; in the assay with FGFR3 it was 31%. Further, the “%Inh” value was found to be 14% in the assay with FGFR4; 15% in the assay with FGR; 27% in the assay on FLT1; 0% in the assay with FLT3-autoinhibited; 62% in the assay on FLT3; 6% in the assay on FLT4. Also, the “%Inh” value in the assay on FRK was 8%; with FYN it was 12%; in the assay on GAK, 0%; in the assay with GCN2(Kin.Dom.2,S808G), 0%; in the assay with GRK1, 8%; in the assay with GRK2, 7%. Moreover, the “%Inh” value with GRK3 and with GRK4 was 0% in each case.
On to `O=c1cc(N2CCOCC2)nc2n(Cc3cccc(Cl)c3Cl)ccn12` [GSK2286295], for which the “%Inh” value with FAK worked out at 0%; in the assay with FER, 12%; in the assay on FES, 12%; in the assay on FGFR1, 0%; with FGFR2 it was 0%; in the assay on FGFR3 it was 5%. Also, the “%Inh” value in the assay on FGFR4 was found to be 12%; with FGR, 16%; in the assay with FLT1 it was 26%; in the assay on FLT3-autoinhibited, 0%; with FLT3, 0%; in the assay on FLT4, 3%. For the same compound, the “%Inh” value in the assay on FRK is reported as 0%; in the assay with FYN, 47%; in the assay with GAK it was 6%; with GCN2(Kin.Dom.2,S808G) it was 0%; in the assay on GRK1, 5%; in the assay on GRK2 it was 0%. Also, the “%Inh” value with GRK3 and in the assay on GRK4 was 0% throughout.
For `NC(=O)c1nnc2ccccc2c1N`, the “%Inh” value came out at 12% in the assay on FAK; 0% in the assay with FER; 4% in the assay on FES; 41% in the assay with FGFR1; 7% in the assay with FGFR2; 90% in the assay on FGFR3. The “%Inh” value in the assay with FGFR4 is recorded as 0%; in the assay on FGR, 21%; with FLT1, 7%; with FLT3-autoinhibited, 16%; in the assay with FLT3, 15%; with FLT4 it was 5%. For the same compound, the “%Inh” value in the assay with FRK was 0%; in the assay with FYN, 0%; in the assay with GAK, 24%; in the assay on GCN2(Kin.Dom.2,S808G) it was 13%; with GRK1 it was 12%; in the assay on GRK2, 67%. Moreover, the “%Inh” value came to 13% with GRK3 and 28% in the assay on GRK4.
With `Fc1cc(Cl)ccc1Nc1ccnc2cc(I)ccc12` [GW551191], the “%Inh” value with FAK amounted to 0%; in the assay on FER it was 0%; in the assay on FES it was 0%; with FGFR1, 8%; in the assay on FGFR2, 18%; in the assay with FGFR3, 0%. Besides, the “%Inh” value stood at 5% in the assay with FGFR4; 30% with FGR; 30% in the assay on FLT1; 0% in the assay on FLT3-autoinhibited; 0% in the assay with FLT3; 3% in the assay with FLT4. For the same compound, the “%Inh” value with FRK came to 20%; with FYN it was 25%; in the assay with GAK, 82%; in the assay on GCN2(Kin.Dom.2,S808G), 5%; in the assay on GRK1, 0%; with GRK2, 0%. The figures for the “%Inh” value in the assay with GRK3 and in the assay with GRK4 were 32% and 4%, respectively.
With `Cc1cccc(-c2cc(Nc3ccncc3)c3ccccc3n2)n1` [GSK223675], the “%Inh” value is 0% with FAK; 0% in the assay with FER; 0% with FES; 0% in the assay on FGFR1; 0% in the assay with FGFR2; 12% in the assay with FGFR3. Also, the “%Inh” value in the assay on FGFR4 is recorded as 0%; with FGR it was 7%; in the assay with FLT1 it was 13%; with FLT3-autoinhibited it was 7%; in the assay on FLT3 it was 0%; with FLT4 it was 0%. Also, the “%Inh” value is given as 0% in the assay with FRK; 40% with FYN; 0% with GAK; 0% with GCN2(Kin.Dom.2,S808G); 0% with GRK1; 0% with GRK2. Besides, the “%Inh” value with GRK3 and with GRK4 was 0% throughout.
In the case of `O=C(Nc1n[nH]c2nc(-c3nccs3)c(Br)cc12)C1CCCC1` [SB-742609], the “%Inh” value with FAK, in the assay on FER, in the assay on FES, in the assay on FGFR1, in the assay on FGFR2 and in the assay with FGFR3 was 0% in each case. In addition, the “%Inh” value with FGFR4 is listed as 12%; with FGR, 20%; with FLT1, 29%; in the assay with FLT3-autoinhibited, 10%; in the assay on FLT3, 44%; in the assay with FLT4 it was 19%. Moreover, the “%Inh” value turned out to be 24% in the assay on FRK; 23% with FYN; 2% in the assay on GAK; 5% in the assay with GCN2(Kin.Dom.2,S808G); 0% in the assay on GRK1; 0% in the assay with GRK2. Also, the “%Inh” value in the assay on GRK3 is reported as 66%; in the assay with GRK4, 11%.

(Values after paper PMC5540273 (PLoS ONE, 2017).)
